Screens as filed in PubChem.
Rows were chosen to be rich in hits. Some 1.6% of all compounds tested hit in one or more screens of this group.
KCNQ2 inh – inhibitors of rat KCNQ2 potassium channel. O88943. CHO-K1 KCNQ2, FluxOR thallium flux, 20 min; stronger effect = lower value. B-score at 10 µM. 310,000 tested, 1.1% active;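 active = fluorescence ratio B-score at most minus 3 library SDs, with starting brightness B-score within 2 library SDs, cut at about -5.5 in these data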
Target sequence (O88943 whole entry, looked up): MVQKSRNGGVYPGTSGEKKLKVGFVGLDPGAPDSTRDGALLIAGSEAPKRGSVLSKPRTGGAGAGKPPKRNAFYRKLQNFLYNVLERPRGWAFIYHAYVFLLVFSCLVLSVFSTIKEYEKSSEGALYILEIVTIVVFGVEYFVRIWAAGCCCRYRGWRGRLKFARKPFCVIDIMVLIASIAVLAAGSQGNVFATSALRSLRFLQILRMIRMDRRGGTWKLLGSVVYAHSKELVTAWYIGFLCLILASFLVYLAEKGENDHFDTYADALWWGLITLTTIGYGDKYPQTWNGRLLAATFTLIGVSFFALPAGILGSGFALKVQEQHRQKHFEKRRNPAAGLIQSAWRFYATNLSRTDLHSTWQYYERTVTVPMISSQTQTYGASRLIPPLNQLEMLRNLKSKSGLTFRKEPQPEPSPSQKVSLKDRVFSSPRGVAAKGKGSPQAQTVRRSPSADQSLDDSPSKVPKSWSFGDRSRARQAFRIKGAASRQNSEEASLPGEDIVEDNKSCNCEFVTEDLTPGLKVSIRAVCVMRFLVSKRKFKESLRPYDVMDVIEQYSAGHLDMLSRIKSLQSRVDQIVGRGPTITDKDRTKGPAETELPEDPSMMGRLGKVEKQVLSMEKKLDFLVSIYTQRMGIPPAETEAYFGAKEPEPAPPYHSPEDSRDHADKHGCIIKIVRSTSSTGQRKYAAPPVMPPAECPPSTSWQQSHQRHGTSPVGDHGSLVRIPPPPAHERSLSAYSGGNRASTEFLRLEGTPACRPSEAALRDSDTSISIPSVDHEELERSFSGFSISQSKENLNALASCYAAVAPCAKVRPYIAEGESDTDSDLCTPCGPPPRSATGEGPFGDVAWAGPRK
KCNQ2 enhance – KCNQ2 (rat) channel potentiation | O88943 | CHO-K1 KCNQ2, FluxOR thallium flux fluorescence; stronger effect = higher value | B-score at 10 µM | 310,000 tested, 0.54% active | AID 2239;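 active = fluorescence ratio B-score at least 3 SD of library B-scores, with initial fluorescence B-score within 3 of them, cut at about 5.3 in these data; same plate scores as AID 2156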;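 note: B-score of peak minus minimum over baseline fluorescence ratio after K+ and Tl+ stimulus; positive B-score means potentiation of KCNQ2 with more thallium influx and brighter signal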
Of the large screens only hits and unclear results are named; the others gave an inactive call.

O=C(CCCSc1nc2ccccc2[nH]1)Nc1nnc(C2CC2)s1	none
Cc1ccc(O)c(C(=O)c2cc(C(=O)NCCc3ccccc3)c(=O)n(CCc3ccccc3)c2)c1	KCNQ2 inh -7.09
COc1cc(/C=C(/NC(=O)c2ccccc2)C(=O)N2CCOCC2)c([N+](=O)[O-])cc1OC	none
COc1ccc(S(=O)(=O)N2CCOCC2)cc1NC(=O)c1ccccc1-c1ccc(C(F)(F)F)cc1	none
CCCC(=O)C1=C(O)C(C(=O)OC)C(C)(C)CC1=NCCc1ccccc1 (centres undefined)	none
Cc1c(Cl)cccc1NC(=O)CNc1cccc(C(F)(F)F)c1	KCNQ2 inh -6
CCCC[C@@H]1CNC(=O)C(=O)N1CCCc1cc(OC)c(OC)c(OC)c1	none
CN(NC(=O)c1ccccc1F)c1ccc([N+](=O)[O-])cn1	none
CCCCCC(=O)NC(=S)Nc1cccc(-c2nc3ncccc3o2)c1	none
Cc1ccc(Cl)cc1N1CCN(C(=O)c2ccc(CN3CCOCC3)cc2)CC1	none
COc1ccc(OC)c(C2CC(c3c(-c4ccccc4)c4cc(Cl)ccc4[nH]c3=O)=NN2S(C)(=O)=O)c1 (centres undefined)	KCNQ2 inh -7
Cn1c(CC(=O)Nc2ccccc2)cc2ccccc21	none (no result: KCNQ2 enhance)
OCc1ccc(O)c2ncccc12	none (no result: KCNQ2 enhance)
COc1ccc(NC(=O)/C(=C\c2cc(OC)c(OC)cc2[N+](=O)[O-])NC(=O)c2ccccc2)cc1	KCNQ2 inh -7.16
O=C(Nc1ccccc1)/C(=C/c1cccc(Br)c1)NC(=O)c1ccco1	none
CN(C)/C=C(\C#N)S(=O)(=O)c1ccc(Cl)cc1	KCNQ2 inh -6.76
Cc1ccc([N+](=O)[O-])cc1NC(=O)c1ccc(CSc2ccccc2)cc1	none
CCOCCCN(C)C1CCN(C(=O)c2oc3ccccc3c2NC(=O)COc2ccc(F)cc2)CC1	none
CNC(=O)c1[nH]cnc1C(=O)Nc1ccc(OC)cc1	none
Cc1cc(Br)ccc1NC(=O)CN1C(=O)C2C3CC(c4ccccc4)C(C3)C2C1=O (centres undefined)	none (no result: KCNQ2 enhance)
CCN(CC)c1nc(C)c2c(c1C#N)CC(C)(C)OC2	KCNQ2 inh -6.69
O=C1c2ccccc2S(=O)(=O)c2cc(N3CCC4(CC3)OCCO4)ccc21	none (no result: KCNQ2 enhance)
CCN(CC(=O)NCCCN1CCOCC1)S(=O)(=O)c1ccc(F)cc1	none (no result: KCNQ2 enhance)
O=C(O)CCc1cc(I)c(Oc2ccc(O)c(I)c2)c(I)c1	KCNQ2 enhance 32
COc1ccc(C(=O)NNC(=O)C(=O)Nc2ccc(C)c(Cl)c2)cc1	none
O=C(Cc1ccccc1)NC1CCSc2ccccc21 (centres undefined)	KCNQ2 inh -5.83
Cc1ccccc1CNC(=O)C1CCC(=O)N(Cc2cccc(F)c2)C1 (centres undefined)	KCNQ2 inh -6.32
CCc1ccc(Nc2n[n+](C)c(-c3ccncc3)s2)cc1	none (no result: KCNQ2 enhance)
Cc1cccc(CCNS(=O)(=O)c2ccc3c(c2)NC(=O)C(C)S3)c1 (centres undefined)	none (no result: KCNQ2 enhance)
CC1CC(C)(C)N(C(=O)CSc2ccc(-c3ccc(F)cc3)nn2)c2ccccc21 (centres undefined)	KCNQ2 inh -5.7
C[C@]12CCC(=O)C=C1C=C[C@@H]1[C@@H]2CC[C@@]2(C)[C@H]1CC[C@@]21CCC(=O)O1	none
COc1ccc(CN(CCC(c2ccc(F)cc2)C2CCOC(C)(C)C2)C(=O)c2ccco2)cc1 (centres undefined)	KCNQ2 inh -5.8
Cc1nn(CC(=O)Nc2cccc(C(F)(F)F)c2)c(=O)c2cccn12	none (no result: KCNQ2 enhance)
COc1ccccc1CNCc1cc(Br)ccc1OC	none
Cc1ccnc(NC(=O)CNC(=O)Cc2cccc3ccccc23)c1	none
CCc1ccc(N2CC(C(=O)Nc3ccc(S(=O)(=O)N4CCOCC4)cc3)CC2=O)cc1 (centres undefined)	none (no result: KCNQ2 enhance)
O=C(CCNC(=O)N1CCn2c1nc1ccccc12)NCc1ccccc1	none
CC(Oc1cccc(Cl)c1)C(=O)Nc1ccccc1C(=O)N1CCCCC1 (centres undefined)	none (no result: KCNQ2 enhance)
Cc1ccc(OCCC(=O)O)cc1	none (no result: KCNQ2 enhance)
COc1ccc(Nc2ccc(N3C(=O)CCCC3=O)cc2[N+](=O)[O-])c(OC)c1	none
O=C(COC(=O)c1ccccc1Nc1ccccc1)Nc1ccccc1	KCNQ2 enhance 5.8
C=CCNCCOc1c(C)cc(C)cc1Cl	none
O=C(N/N=C/c1ccccn1)c1sc2ccccc2c1Cl	KCNQ2 enhance 14
CC(=O)Nc1cccc(NC(=O)CSc2ncc(-c3ccc(Cl)cc3)n2Cc2ccco2)c1	KCNQ2 inh -6.6
COc1cc(C(=O)Nc2nc(C)cc(C)n2)cc(OC)c1OC	none (no result: KCNQ2 enhance)
CCN(Cc1ccccc1)C(c1ccccn1)c1nnnn1C1CCCCC1 (centres undefined)	none (no result: KCNQ2 enhance)
CCOc1ncccc1C(=O)NCCN1C(=O)S/C(=C/c2cccs2)C1=O	none (no result: KCNQ2 enhance)
CC(C)=CCc1cc(-c2oc3cc(O)cc(O)c3c(=O)c2O)ccc1O	none
COc1ccc(/C=C2\CCCc3c2nc2ccccc2c3C(=O)OCC(=O)c2c(N)n(C)c(=O)n(C)c2=O)cc1	none (no result: KCNQ2 enhance)
C=CCn1c(C)cc(C(=O)COC(=O)[C@@H](NC(=O)c2ccccc2Cl)C(C)C)c1C	KCNQ2 inh -7.5
CC1(C)CC(=O)c2cc(NC(=O)c3ccc(F)cc3)c(=O)oc2C1	none (no result: KCNQ2 enhance)
COc1ccccc1CNC(=O)c1csc2c1CCCC2	KCNQ2 inh -6.5
O=C1c2ccccc2C(Nc2ccc(Cl)cn2)N1c1ccccn1 (centres undefined)	KCNQ2 inh -6.6
